Experimental data as given in PubChem BioAssay AID588342 (National Center for Advancing Translational Sciences (NCATS), 2011).
About 25,000 (6.9%) of roughly 360,000 compounds were called active. Inconclusive results (about 9%) are left out. Calls come from the whole dose curve; as a rule, active = well fitted inhibition curve with a large enough effect; inconclusive = small, poorly fitted or top-dose-only effect; inactive = flat fitted curve, though single readings scatter. Only a selection was taken, and actives are over-represented in it overall.

target: Luciferin 4-monooxygenase (Photinus pyralis) (UniProt P08659); test: qHTS profiling assay for firefly luciferase inhibitor/activator using purifed enzyme and Km concentrations of substrates (counterscreen for miR-21 project); details: purified FLuc, luminescence inhibition; series mostly up to 57.5 µM; activity change, negative = inhibition: at the top concentration; note: nearly all actives have a fitted effect of over 55% in size;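 for activity change, negative = inhibition: plate controls were vehicle for no effect and reference inhibitor for full effect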
Sequence (P08659 whole entry, looked up): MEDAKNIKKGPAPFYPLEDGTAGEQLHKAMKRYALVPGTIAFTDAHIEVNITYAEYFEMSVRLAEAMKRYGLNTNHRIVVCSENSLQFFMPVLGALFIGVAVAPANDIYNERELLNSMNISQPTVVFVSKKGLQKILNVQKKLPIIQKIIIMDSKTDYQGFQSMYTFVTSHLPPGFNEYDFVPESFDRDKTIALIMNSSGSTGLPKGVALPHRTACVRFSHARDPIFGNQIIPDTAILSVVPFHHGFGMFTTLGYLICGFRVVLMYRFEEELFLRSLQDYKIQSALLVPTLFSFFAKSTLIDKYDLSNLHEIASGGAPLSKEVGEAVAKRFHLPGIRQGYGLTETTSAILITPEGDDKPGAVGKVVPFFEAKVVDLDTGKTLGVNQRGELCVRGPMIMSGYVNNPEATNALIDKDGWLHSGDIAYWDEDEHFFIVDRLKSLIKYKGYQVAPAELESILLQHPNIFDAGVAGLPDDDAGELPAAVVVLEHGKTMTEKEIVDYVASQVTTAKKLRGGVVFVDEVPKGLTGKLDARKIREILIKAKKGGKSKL
How it was run: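 Purified P. pyralis luciferase (10nM final) with 10uM D-luciferin and 10uM ATP (Km levels) in 50mM Tris acetate pH 7.5, 10mM Mg acetate, 0.01% Tween-20, 0.05% BSA; qHTS 6-point titration, ~60 µM downward; luminescence read.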
Potency is the fitted concentration of half-maximal effect.

SMILES | activity change, negative = inhibition | Potency
O=C(O)c1cccc(S(=O)(=O)N2CC=C(c3ccccc3)CC2)c1 | -6.25% (inactive) | 
O=C(c1ccc(F)cc1)n1cc(C(=S)N2CCOCC2)c2ccccc21 | -16.4% (inactive) | 
Cc1ccc(S(=O)(=O)NCC(=O)Nc2ccc3c(c2)OCCO3)cc1 | -1.09% (inactive) | 
COc1ccccc1NC(=O)C1=C(C)Nc2nc(SCC(=O)c3ccc(C)cc3)nn2C1c1ccccc1C (stereo unspecified) | 5.07% (inactive) | 
Cc1ccc(SCCC(=O)NC(C(C)C)C(C)C)cc1 | 0.134% (inactive) | 
CC1CCCC(NC(=O)COC(=O)[C@@H]2CC(O)CN2S(=O)(=O)c2ccc3c(c2)OCCO3)C1C (stereo partly specified) | -0.286% (inactive) | 
Nc1c(Cl)cc(S(N)(=O)=O)cc1S(N)(=O)=O | 1.02% (inactive) | 
Cc1csc2nc(COC(=O)c3ccccc3NC(=O)c3ccccc3Cl)cc(=O)n12 | -0.468% (inactive) | 
O=C(COc1ccccc1O)NC1CCCC1 | -1.18% (inactive) | 
Cn1ccc(NC(=O)Nc2ccc(Cl)cc2)n1 |  | 16.9 µM (active)
O=C(CCc1nc2ccccc2c(=O)[nH]1)OCC(=O)c1cccc(Cl)c1 | 7.71% (inactive) | 
O=C(Cc1ccc(F)cc1)N/N=C/c1ccc2c(c1)OCO2 | -18.1% (inactive) | 
Cc1oc2ncnc(N3CCOCC3)c2c1C(=O)NCCc1ccccc1 | -1.45% (inactive) | 
CCc1cc2c(cc3c(=O)n(CC(=O)NCCc4ccc(OC)c(OC)c4)ncn32)s1 | -4.14% (inactive) | 
CCCCOC(=O)/C(C#N)=C/c1ccc(-c2cccc(C(F)(F)F)c2)o1 | 3.51% (inactive) | 
COc1ccccc1N1CCN(C(=O)C(=O)N/N=C/c2ccccc2F)CC1 | 4.07% (inactive) | 
O=C1/C(=C\c2cccnc2)CN(Cc2ccccc2)C/C1=C\c1cccnc1 | 0.472% (inactive) | 
CN(CC(=O)NCC(c1ccccc1)N1CCCC1)S(=O)(=O)c1ccc(Cl)cc1 (stereo unspecified) | 4.5% (inactive) | 
COc1ccc2c(Cl)c(C(=O)NCc3ccco3)sc2c1 |  | 10.7 µM (active)
Nc1c(C(=O)O)cnn1-c1ccccc1 | -3.2% (inactive) | 
O=C(CCn1c(=O)oc2ccccc21)Nc1ccon1 | -14.9% (inactive) | 
CCn1c(SCC(=O)N(C)C2CCS(=O)(=O)C2)nnc1-c1cccs1 (stereo unspecified) | 0.145% (inactive) | 
Cc1cc(C)c(C#N)c(SCC(=O)N(CC(C)C)C2CCS(=O)(=O)C2)n1 (stereo unspecified) | 0.183% (inactive) | 

SMILES | activity change, negative = inhibition | Potency
Cc1nc(C)c2c(c1C(F)(F)F)-c1ccccc1C2(F)F | -3.1% (inactive) | 
O=C(CN1C(=O)S/C(=C\c2ccccc2F)C1=O)NCCCn1ccnc1 | -17.9% (inactive) | 
COc1cccc(C(=O)NCc2ccc3c(c2)CCN3C(=O)c2ccncc2)c1 | 1.74% (inactive) | 
O=C(c1cccs1)c1cn(CCOc2ccc(Cl)cc2)c2ccccc12 | -4.78% (inactive) | 
CC1Cc2cc(S(=O)(=O)CCC(=O)Nc3ccc(F)c(Cl)c3)ccc2N1C(=O)C1CC1 (stereo unspecified) | -7.53% (inactive) | 
O=C(Nc1c(Cl)cccc1Cl)C1CCC1 | 2.13% (inactive) | 
COc1ccc(C(=O)OCC(=O)c2ccc(Cl)s2)c(OC)c1OC |  | 21.3 µM (active)
COCCN(Cc1ccccc1)C(=O)Cc1ccc(S(=O)(=O)N2CCOCC2)s1 | -2.29% (inactive) | 
COc1cc(/C=N/O)ccc1OCc1ccc([N+](=O)[O-])cc1 |  | 2.69 µM (active)
COc1cc(SC)ccc1C(=O)N(Cc1ccccc1)c1ccccc1 | 1.81% (inactive) | 
O=C(N/N=C/c1ccc(Cl)c(Cl)c1)c1ccc2nc[nH]c2c1 |  | 13.5 µM (active)
Cc1cccc(-n2ccnc2SCC(=O)Nc2cc(C(F)(F)F)ccc2Cl)c1 | -5.71% (inactive) | 
CC(C)n1ncc2c(C(=O)NCc3ccccc3CN(C)C)cc(C3CC3)nc21 | -2.31% (inactive) | 
Cc1sc(C2C(C#N)=C(N)N(c3cccc(Cl)c3)C3=C2C(=O)CCC3)cc1CN1CCOCC1 (stereo unspecified) | 0.0548% (inactive) | 
Cc1c(Cl)cccc1NC(=O)Nc1ccc(C(=O)N2CCCC2)cc1 |  | 5.36 µM (active)
Cc1ccc(F)cc1S(=O)(=O)Nc1cccc(C(=O)N2CCCC(C(N)=O)C2)c1 (stereo unspecified) | 1.32% (inactive) | 
CCOc1ccc(NC(=O)c2cccc3c2C(=O)N(CC2CCCO2)C3)cc1 (stereo unspecified) |  | 8.49 µM (active)
CCOc1ccc(NC(=O)c2ncoc2-c2ccco2)cc1 |  | 7.57 µM (active)
Cc1cccc(NC(=O)Cn2nc(-c3ccc(Cl)cc3)c3ccccc3c2=O)c1 | -1.34% (inactive) | 
CN1CCC(N(C)S(=O)(=O)c2ccc(NC(=O)c3cccc(C#N)c3)cc2)CC1 | 4.81% (inactive) | 
CN(C(=O)CSc1nnc(C2CC2)n1C)C1CCCc2ccccc21 (stereo unspecified) | 1.86% (inactive) | 
COc1cccc(C(=O)Nc2ccc(N3CCN(C(=O)c4ccco4)CC3)cc2)c1 | -3% (inactive) | 
Cc1oc2ccc(O)c(CN3CCCCC3)c2c1C(=O)Nc1cccc(C(F)(F)F)c1 | -0.279% (inactive) | 

SMILES | activity change, negative = inhibition | Potency
O=c1c2cc(Br)ccc2nc(-c2cccc(Cl)c2)n1O | -2.13% (inactive) | 
Cc1ccc(-c2noc(-c3nnn(-c4cccc(C(F)(F)F)c4)c3N)n2)cc1 | 0.761% (inactive) | 
N#Cc1ccc(OCc2nnc(-c3ccc([N+](=O)[O-])cc3)o2)cc1 | 1.84% (inactive) | 
CC(=O)Nc1ccc2nc(SCCOc3cc(C)cc(C)c3)sc2c1 | -7.29% (inactive) | 
CCc1cccc(NC(=O)Cn2nc(CC)n3c(cc4cc(C)ccc43)c2=O)c1 | 4.75% (inactive) | 
O=C(c1cc(-c2ccc(Cl)s2)nc2ccccc12)N1CCOCC1 |  | 23.9 µM (active)
C[C@@H]1O[C@@H](OC[C@H]2O[C@@H](Oc3c(-c4ccc(O)cc4)oc4cc(O)cc(O)c4c3=O)[C@H](O)[C@@H](O)[C@@H]2O)[C@H](O)[C@H](O)[C@H]1O | 3.05% (inactive) | 
Cc1cc(NC(=O)c2cccc(N3C(=O)CCC3=O)c2)no1 | 3.05% (inactive) | 
O=c1c2c(nc3nc[nH]n13)CCC2 | -0.341% (inactive) | 
Cc1ccc(Nc2nc3ccccc3nc2-n2nc(C)cc2C)c(Cl)c1 | -1.86% (inactive) | 
O=C(N/N=C/c1cccc(OC(=O)c2ccc([N+](=O)[O-])cc2)c1)c1cccnc1 | 1.89% (inactive) | 
COc1cc(OC)c(NC(=O)N2CC3CCCN3c3ccccc32)cc1Cl (stereo unspecified) | -9.36% (inactive) | 
CC(C)CCC(C)NC(=O)c1ccc2nccnc2c1 (stereo unspecified) | -15% (inactive) | 
O=c1cc2nc(-c3ccccc3)nc(SCCOc3ccc(Cl)cc3)n2[nH]1 | -13% (inactive) | 
Cc1ccc(Nc2c(-c3ccc(C)s3)nc3ccccn23)cc1 |  | 13.5 µM (active)
CCCNS(=O)(=O)c1ccc(CCC(=O)NCc2cccnc2)cc1 | -1.83% (inactive) | 
Cc1noc(NS(=O)(=O)c2ccc(NC(=O)C34CCC(CC3)C4)cc2)c1C | 0.134% (inactive) | 
O=c1oc(-c2ccco2)nc2sc3c(c12)CCCCC3 |  | 0.675 µM (active)
O=C(COc1ccccc1F)Nc1ccc(C(=O)OCc2cc(=O)n3nc(C4CC4)sc3n2)cc1 | -1.77% (inactive) | 
Cc1cc(-c2ccc(C)c(S(=O)(=O)N3c4ccccc4CC3C)c2)on1 (stereo unspecified) | 3.15% (inactive) | 
O=C(Cn1nnc2ccccc2c1=O)Nc1cc(C(F)(F)F)ccc1N1CCOCC1 | -0.915% (inactive) | 
COc1ccc(Cn2ccn(CC(=O)Nc3cc(C)ccc3C)c(=O)c2=O)cc1 | 0.418% (inactive) | 
Cc1ccc(S(=O)(=O)N(C)C)cc1NC(=O)C1Cc2ccccc2CN1C(=O)c1ccco1 (stereo unspecified) | -1.51% (inactive) | 

SMILES | activity change, negative = inhibition | Potency
COc1cc2ccccc2cc1C(=O)Nc1ccc(N2CCOCC2)cc1 | 7.87% (inactive) | 
O=C(COC(=O)CCC(=O)c1cccs1)NCc1ccco1 | 2.32% (inactive) | 
CS(=O)(=O)N1CCN(c2cccc(Cl)n2)CC1 | -0.219% (inactive) | 
COC(=O)c1ccc(NC(=O)c2cc(S(=O)(=O)N3CCC(C)CC3)cn2C)cc1 | 0.945% (inactive) | 
COc1ccc(-c2csc(Nc3ccc(O)cc3)n2)cc1 |  | 1.35 µM (active)
COc1ccc(-c2csc(-c3cccs3)n2)cc1OC |  | 23.9 µM (active)
COc1ccc(-n2c(SCC(=O)Nc3ccc(Cl)c(C)c3)nc3n[nH]c(C)c3c2=N)cc1 | -0.344% (inactive) | 
COc1ccc(OCc2ccc(-c3nc(C#N)c(N4CCN(c5ccccc5)CC4)o3)o2)cc1 | -2.48% (inactive) | 
O=C(NCCCN1CCOCC1)c1cc2c(s1)CCC2 | 3.35% (inactive) | 
COc1ccccc1N(CC(=O)N/N=C(\C)c1ccccc1O)S(=O)(=O)c1ccc(C)cc1 | 3.81% (inactive) | 
CCCCOc1ccc(C(=O)N2CC(=O)Nc3ccc(Br)cc3C2c2ccc(F)cc2)cc1 (stereo unspecified) | 2.33% (inactive) | 
FC(F)Oc1ccc(NC(=S)NCc2ccco2)cc1Cl | -12.8% (inactive) | 
Fc1ccc(-c2nc(Nc3cccc(Cl)c3)nc3c2COc2ccccc2-3)cc1 | -14.4% (inactive) | 
Cc1ccc2oc(=O)c3cnn(CC(=O)N4CCCCCC4)c3c2c1 | -0.0331% (inactive) | 
CO/N=C/CC(=O)c1ccc(OC)cc1 | -0.488% (inactive) | 
O=C(CNCc1ccc(Cl)cc1)Nc1cccc(C(=O)O)c1 | -5.42% (inactive) | 
CCOC(=O)c1c(NC(=O)/C=C/c2ccc(OC)cc2)sc2c1CCC(C)C2 (stereo unspecified) | -4.98% (inactive) | 
COc1cccc(CNC(=O)C2CCN(S(=O)(=O)c3ccc4c(ccn4C)c3)CC2)c1 | -8.5% (inactive) | 
COC(=O)Cn1cc(/C=C/[N+](=O)[O-])c2ccccc21 | -8.37% (inactive) | 
O=C(N/N=C/c1ccc(OC(=O)c2ccccc2Cl)cc1)c1ccc(O)cc1 | -2.37% (inactive) | 
Cc1cc(Br)ccc1SCC(=O)OCC(=O)NCc1ccc2c(c1)OCO2 | 2.23% (inactive) | 
CCCN1CCc2nc(N3CCN(C)CC3)ncc2C1 | -5.04% (inactive) | 
CC(C)C(C)NC(=O)COc1ncnc2ccccc12 (stereo unspecified) | 4.9% (inactive) | 

SMILES | activity change, negative = inhibition | Potency
CSCc1ccc(C(=O)Nc2cc(C)cc(C)c2)cc1 |  | 2.13 µM (active)
O=C(NCCOc1cccnc1)c1ccc(OC2CCN(Cc3ccccn3)CC2)cc1 | -1.59% (inactive) | 
CCCCCCCCCCCCCCCC(=O)OC/C=C(C)/C=C/C=C(C)/C=C/C1=C(C)CCCC1(C)C | -0.543% (inactive) | 
CC(=O)c1sc(NC(=O)c2ccc(C)cc2)nc1C |  | 1.9 µM (active)
O=C(Cn1nnc(-c2ccccc2)n1)NC(=O)NC1CCCC1 | 3.07% (inactive) | 
COc1ccc(NC(=O)c2ccc(OC)cc2)cc1 |  | 4.78 µM (active)
COC(=O)c1ccc(NC(=O)c2cnn(-c3ccc(Cl)cc3)c2C2CCN(C(=O)OC(C)(C)C)CC2)cc1 | -5.97% (inactive) | 
CC(OC(=O)c1ccc2ccccc2n1)C(=O)c1ccccc1 (stereo unspecified) |  | 0.953 µM (active)
Cc1ccc(-c2csc(-c3c[nH]c4ccccc34)n2)cc1 |  | 12 µM (active)
CC(C)CNC(=O)COC(=O)/C=C/c1ccccc1[N+](=O)[O-] | -0.249% (inactive) | 
CCCCS(=O)(=O)c1oc(-c2cccs2)nc1S(=O)(=O)c1ccccc1 | -0.854% (inactive) | 
NS(=O)(=O)c1cccc(NC(=O)COC(=O)/C=C/c2ccco2)c1 | -5.38% (inactive) | 
CCc1ccc(CNC(=O)c2ccc(CS(=O)c3ccc(Br)cc3)o2)cc1 (stereo unspecified) | -16.3% (inactive) | 
O=[N+]([O-])c1ccc(N=Cc2c(O)ccc3ccccc23)cc1 | -8.44% (inactive) | 
Cc1ccccc1Nc1scc(-c2ccc(Br)cc2)[n+]1-c1ccccc1C | -1.41% (inactive) | 
COc1ccc(NC(=S)N2N=CCC2c2ccccc2)cc1 (stereo unspecified) |  | 4.78 µM (active)
CC(C)NS(=O)(=O)c1ccc(OCC(=O)Nc2ccc3c(c2)OCCO3)cc1 | 3.95% [at 2.3 µM] (inactive) | 
Cc1ccc(C2Nc3cccc4cccc(c34)N2)cc1 |  | 10.7 µM (active)
O=C(c1ccc(Cl)s1)N(Cc1nnc(-c2ccccc2Cl)o1)C1CC1 |  | 19 µM (active)
